Measured values reported in PubChem BioAssay AID1159580 (chemical genetic matrix, 2015).
“And” between values parts separate entries of the source, which are not always exact repeats. Equal values may be shown once. Among all 5,500 compounds or so, about 2,000 (36%) were called active. Another 18% or so got no clear call; they are omitted. This is one part of the list. A number with no mark means an inactive call. Rule as the data show it: active = normalized growth mostly below about 0.91 (no sharp cut-off); inconclusive = no clear call, values can overlap the other calls; inactive = mostly above about 0.92.

Experiment: chemical genetic growth profiling, strain panel (AID 1159580);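 also: tested at 20 µM; growth read once vehicle control cultures reached saturation at 30 °C; 1 = growth at the plate median or of vehicle wells; lower values mean less growth of the strain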
Conditions: S. cerevisiae deletion strains, growth OD

## O=c1cc(-c2cc(O)c(O)c(O)c2)oc2cc(O)cc(O)c12
Locus YAL013W, strain DEP1, hits give low values
  normalized growth: 0.997
Locus YAL021C, strain ccr4, hits give low values
  normalized growth: 0.901 (active)
Locus YAL026C, strain drs2, hits give low values
  normalized growth: 0.927
Locus YAL030W, strain snc1, hits give low values
  normalized growth: 1.01
Locus YBL061C, strain skt5, hits give low values
  normalized growth: 0.942
Locus YBR009C, strain hhf1, hits give low values
  normalized growth: 0.95
Locus YBR021W, strain FUR4, hits give low values
  normalized growth: 1.07
Locus YBR023C, strain chs3, hits give low values
  normalized growth: 0.897 (active)
Locus YBR171W, strain sec66, hits give low values
  normalized growth: 1
Locus YBR229C, strain ROT2, hits give low values
  normalized growth: 0.988
Locus YBR231C, strain swc5, hits give low values
  normalized growth: 0.909 (active)
Locus YBR279W, strain paf1, hits give low values
  normalized growth: 0.935
Locus YCL011C, strain gbp2, hits give low values
  normalized growth: 0.946
Locus YCL016C, strain dcc1, hits give low values
  normalized growth: 0.94
Locus YCL029C, strain bik1, hits give low values
  normalized growth: 0.988
Locus YCL061C, strain MRC1, hits give low values
  normalized growth: 0.942
Locus YCL069W, strain vba3, hits give low values
  normalized growth: 0.997
Locus YCR088W, strain abp1, hits give low values
  normalized growth: 0.995
Locus YDL005C, strain med2, hits give low values
  normalized growth: 1.02
Locus YDL035C, strain GPR1, hits give low values
  normalized growth: 0.992
Locus YDL040C, strain nat1, hits give low values
  normalized growth: 1.04
Locus YDL074C, strain BRE1, hits give low values
  normalized growth: 0.957
Locus YDL101C, strain DUN1, hits give low values
  normalized growth: 1.01
Locus YDL134C, strain PPH21, hits give low values
  normalized growth: 1.05
Locus YDL185W, strain tfp1, hits give low values
  normalized growth: 0.941
Locus YDL192W, strain arf1, hits give low values
  normalized growth: 0.971
Locus YDR001C, strain nth1, hits give low values
  normalized growth: 1.01
Locus YDR069C, strain doa4, hits give low values
  normalized growth: 0.855 (active)
Locus YDR101C, strain arx1, hits give low values
  normalized growth: 1.01
Locus YDR137W, strain rgp1, hits give low values
  normalized growth: 0.992
Locus YDR159W, strain sac3, hits give low values
  normalized growth: 1.05
Locus YDR162C, strain NBP2, hits give low values
  normalized growth: 1.03
Locus YDR195W, strain ref2
  normalized growth: 1.05
Locus YDR297W, strain sur2, hits give low values
  normalized growth: 0.971
Locus YDR318W, strain mcm21, hits give low values
  normalized growth: 0.995
Locus YDR334W, strain swr1, hits give low values
  normalized growth: 0.978
Locus YDR335W, strain msn5, hits give low values
  normalized growth: 0.986
Locus YDR388W, hits give low values
  normalized growth: 0.996
Locus YDR392W, strain spt3, hits give low values
  normalized growth: 0.893
Locus YDR502C, strain sam2, hits give low values
  normalized growth: 0.984
Locus YEL003W, strain gim4, hits give low values
  normalized growth: 0.957
Locus YEL037C, strain rad23, hits give low values
  normalized growth: 0.979
Locus YEL061C, strain CIN8 (second series), hits give low values
  normalized growth: 1
Locus YEL061C, strain CIN8, hits give low values
  normalized growth: 1
Locus YER015W, strain faa2, hits give low values
  normalized growth: 0.984
Locus YER016W, strain bim1, hits give low values
  normalized growth: 1
Locus YER110C, hits give low values
  normalized growth: 0.996
Locus YER111C, strain swi4, hits give low values
  normalized growth: 0.965
Locus YER155C, strain BEM2 (second series), hits give low values
  normalized growth: 0.938
Locus YER155C, strain BEM2, hits give low values
  normalized growth: 1.03
Locus YER167W, strain BCK2, hits give low values
  normalized growth: 1.01
Locus YFR010W, strain ubp6, hits give low values
  normalized growth: 0.942
Locus YGL078C, strain dbp3, hits give low values
  normalized growth: 0.979
Locus YGL086W, strain mad1, hits give low values
  normalized growth: 1.01
Locus YGL167C, strain pmr1, hits give low values
  normalized growth: 0.988
Locus YGL173C, strain kem1, hits give low values
  normalized growth: 0.967
Locus YGL227W, strain vid30, hits give low values
  normalized growth: 1.01
Locus YGL240W, strain doc1, hits give low values
  normalized growth: 1.02
Locus YGL248W, strain PDE1, hits give low values
  normalized growth: 1.01
Locus YGL253W, strain hxk2, hits give low values
  normalized growth: 0.948
Locus YGR135W, strain pre9, hits give low values
  normalized growth: 0.96
Locus YGR252W, strain gcn5, hits give low values
  normalized growth: 1
Locus YHR013C, strain ard1, hits give low values
  normalized growth: 0.904
Locus YHR027C, strain rpn1, hits give low values
  normalized growth: 0.978
Locus YHR030C, strain SLT2, hits give low values
  normalized growth: 0.989 and 1.07
Locus YHR079C, strain IRE1 (second series), hits give low values
  normalized growth: 1.02
Locus YHR079C, strain IRE1, hits give low values
  normalized growth: 1.06
Locus YHR094C, strain hxt1, hits give low values
  normalized growth: 1.02
Locus YHR129C, strain ARP1, hits give low values
  normalized growth: 0.986
Locus YHR142W, strain chs7, hits give low values
  normalized growth: 0.911
Locus YHR200W, strain rpn10, hits give low values
  normalized growth: 0.97
Locus YIL066C, strain RNR3, hits give low values
  normalized growth: 0.989
Locus YIL073C, strain SPO22, hits give low values
  normalized growth: 0.964
Locus YIL125W, strain kgd1, hits give low values
  normalized growth: 0.985
Locus YIR030C, strain dcg1, hits give low values
  normalized growth: 1
Locus YJL092W, strain hpr5, hits give low values
  normalized growth: 0.996
Locus YJL095W, strain BCK1 (second series), hits give low values
  normalized growth: 0.95
Locus YJL095W, strain BCK1, hits give low values
  normalized growth: 0.973 and 1.01
Locus YJL115W, strain asf1, hits give low values
  normalized growth: 1.01
Locus YJL129C, strain trk1, hits give low values
  normalized growth: 0.991
Locus YJL134W, strain LCB3, hits give low values
  normalized growth: 0.994
Locus YJL154C, strain vps35, hits give low values
  normalized growth: 1.02
Locus YJL164C, strain tpk1, hits give low values
  normalized growth: 0.954
Locus YJL166W, strain qcr8, hits give low values
  normalized growth: 0.957
Locus YJL168C, strain set2, hits give low values
  normalized growth: 0.998
Locus YJL187C, strain SWE1 (second series), hits give low values
  normalized growth: 0.974
Locus YJL187C, strain SWE1, hits give low values
  normalized growth: 0.986
Locus YJR043C, strain POL32, hits give low values
  normalized growth: 1
Locus YJR066W, strain TOR1, hits give low values
  normalized growth: 0.981
